High-throughput results from PubChem.
ALOX12 inh: Primary qHTS assay for inhibitors of human arachidonate 12S-lipoxygenase (ALOX12): Round 2; 580,000 compounds, 1.1% hits; AID 1671190, 2021; purified 12hLO, xylenol orange hydroperoxide absorbance; Potency, µM (top dose mostly 108 µM), without a hit: at the highest dose activity change, negative = inhibition, actives largely listed as inhibitors; Polyunsaturated fatty acid lipoxygenase ALOX12 (Homo sapiens), P18054; also: potency is read from the fitted curve at half-maximal effect; % is scaled to controls: 0 for no effect and ±100 for the full control effect
Target sequence (P18054 whole entry, looked up): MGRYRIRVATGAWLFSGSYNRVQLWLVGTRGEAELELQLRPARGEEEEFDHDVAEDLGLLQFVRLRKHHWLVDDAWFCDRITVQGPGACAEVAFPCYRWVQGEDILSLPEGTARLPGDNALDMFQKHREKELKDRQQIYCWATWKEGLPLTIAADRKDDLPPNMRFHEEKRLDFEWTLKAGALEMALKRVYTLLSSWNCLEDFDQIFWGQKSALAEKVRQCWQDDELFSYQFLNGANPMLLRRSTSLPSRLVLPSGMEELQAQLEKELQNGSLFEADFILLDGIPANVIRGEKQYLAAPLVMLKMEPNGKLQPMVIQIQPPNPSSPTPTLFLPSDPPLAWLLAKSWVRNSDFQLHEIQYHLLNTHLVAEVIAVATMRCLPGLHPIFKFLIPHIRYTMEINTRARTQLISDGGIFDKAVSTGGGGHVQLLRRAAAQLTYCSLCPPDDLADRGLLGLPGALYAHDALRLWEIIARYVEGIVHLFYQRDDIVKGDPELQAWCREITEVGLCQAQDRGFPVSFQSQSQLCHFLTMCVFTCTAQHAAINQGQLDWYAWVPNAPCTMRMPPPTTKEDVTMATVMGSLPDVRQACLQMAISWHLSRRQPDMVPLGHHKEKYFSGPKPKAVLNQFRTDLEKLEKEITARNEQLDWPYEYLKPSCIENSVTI
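Purified human 12hLO (150 nM final) in 25 mM Hepes, 0.01% Triton X-100, pH 7.0 was preincubated 15 min at room temperature with compound. Then 40 uM arachidonic acid was added, 30 min. Hydroperoxide was read by Fe-XO absorbance ratio 573/405 nm.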
ATXN2 expr inh: Primary qHTS for Inhibitors of ATXN expression; HEK-293 ATXN2-luciferase reporter, luminescence, 24 h; Potency, µM (highest dose often 57 µM), inactives show at the top dose activity change, negative = inhibition, hits mostly inhibitors; 360,000 compounds, 0.72% hits; AID 1745845, 2022; also: potency is read from the fitted curve at half-maximal effect; % is scaled to controls: 0 for no effect and ±100 for the full control effect; nearly all actives have a fitted effect of over 55% in size
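qHTS (up to 57 uM final) was run with 24 h compound exposure of reporter cells at 37 °C. Each well was multiplexed: SteadyGlo luminescence measured ATXN2-luciferase expression after a fluorogenic Gly-Phe-AFC viability readout (25 uM final).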
HepG2 tox-1: qHTS for Inhibitors of TGF-b: Cytotox Counterscreen. HepG2 CAGA-GFP viability, ATP luminescence, 18 h. 410,000 compounds, 0.76% hits. AID 588856, 2011. Potency, µM (titrated, usually from 46.1 µM), inactives show at the highest dose activity change, negative = cytotoxicity, most hits filed as cytotoxic; also: potency is read from the fitted curve at half-maximal effect
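HepG2 CAGA-GFP cells (1000/well, DMEM with 1% FBS) received compound, then TGF-beta at 500 pg/mL final, and were incubated 18 hours at 37 degrees C. Viability was read by CellTiter-Glo luminescence. Media-only wells were set as complete cell-killing and DMSO as no toxicity.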
ATXN viability: Viability Counterscreen for Primary qHTS for Inhibitors of ATXN expression; S2 cells (HEK-293 line with an ATXN2-luciferase reporter) viability, CellTiter-Fluor protease fluorescence, 24 h; Potency, µM (doses to about 56.7 µM), usual class: cytotoxic; 400,000 compounds, 0.49% hits; also: potency is read from the fitted curve at half-maximal effect; nearly all actives have a fitted effect of over 40% in size
TGFb inhibitor: qHTS for Inhibitors of TGF-b. 410,000 compounds, 1.2% hits. HepG2 CAGA-GFP TGF-b/SMAD3 reporter, GFP fluorescence, 18 h; TGF-beta stimulated, 500 pg/mL final. Potency, µM (top dose mostly 46.1 µM), for inactives: top-dose activity, negative = inhibition, hits mostly inhibitors; also: potency is read from the fitted curve at half-maximal effect; % is scaled to controls: 0 for no effect and ±100 for the full control effect; nearly all actives have a fitted effect of over 65% in size
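Inhibition was scored as loss of TGF-beta-induced (500 pg/mL final, 18 hours, 37 degrees C) GFP in HEPG2 cells carrying a CAGA-GFP reporter, in DMEM with 1% FBS. Well GFP was summed per cell; Activity was normalised to unstimulated and stimulated DMSO wells, then concentration-response fitting.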
TGFb CAGA inh: qHTS for Inhibitors of TGF-b: Confirmation of Cherry Picks | HepG2 CAGA-GFP TGF-b reporter, GFP fluorescence, 18 h; cells stimulated with TGF-beta, 500 pg/mL | Potency, µM (doses to about 46.1 µM), without a hit: top-dose activity, negative = inhibition, usual class: inhibitors | 1,600 compounds, 63% hits | shares compounds with TGFb inhibitor; also: potency is read from the fitted curve at half-maximal effect; % is scaled to controls: 0 for no effect and ±100 for the full control effect; nearly all actives have a fitted effect of over 65% in size
HepG2 tox-2: qHTS for Inhibitors of TGF-b: Cytotox Counterscreen for Cherry Picks | shares compounds with TGFb inhibitor | HepG2 CAGA-GFP viability, ATP luminescence, 18 h; cells stimulated with TGF-beta, 500 pg/mL | Potency, µM (series often up to 46.1 µM), without a hit: at the top dose activity, negative = cytotoxicity, usual class: inhibitors | 1,600 compounds, 27% hits; also: potency is read from the fitted curve at half-maximal effect; % is scaled to controls: 0 for no effect and ±100 for the full control effect; nearly all actives have a fitted effect of over 70% in size
TGFb CCL64 inh: qHTS for Inhibitors of TGF-b: CCL64 Cells Orthogonal Assay for Cherry Picks; CCL64 CAGA-GFP reporter, TGF-b stimulated, GFP fluorescence, 18 h; 1,600 compounds, 41% hits; shares compounds with TGFb inhibitor; Potency, µM (highest dose often 46.1 µM), without a hit: at the top dose activity, negative = inhibition, hits mostly inhibitors; also: potency is read from the fitted curve at half-maximal effect; nearly all actives have a fitted effect of over 65% in size
TGFb COP inh: qHTS for Inhibitors of TGF-b: Hit Validation in HepG2 Cells using COP promoter; Potency, µM (doses to about 46.1 µM), for the others: top-dose activity, negative = inhibition, usual class: inhibitors; 1,600 compounds, 3% hits; HepG2 COP-GFP TGF-b reporter, GFP fluorescence, 18 h; cells stimulated by added recombinant TGF-beta; shares compounds with TGFb inhibitor; also: potency is read from the fitted curve at half-maximal effect; nearly all actives have a fitted effect of over 70% in size
SK-N-SH 3D tox: qHTS of pediatric cancer cell lines to identify multiple opportunities for drug repurposing: Orthogonal 3D viability screen for SK-N-SH cells. shares compounds with ATXN2 expr inh. SK-N-SH 3D spheroid viability, PI/Hoechst imaging, 72 h. Potency, µM (doses to about 30.7 µM), usual class: inhibitors. 65 compounds, 70% hits. AID 1347135, 2019
SJ-GBM2 3D tox: qHTS of pediatric cancer cell lines to identify multiple opportunities for drug repurposing: Orthogonal 3D viability screen for SJ-GBM2 cells; SJ-GBM2 3D spheroid viability, PI/Hoechst imaging, 72 h; 65 compounds, 80% hits; shares compounds with ATXN2 expr inh; Potency, µM (titrated, usually from 30.7 µM), usual class: inhibitors; AID 1347136, 2019
Daoy 3D tox: qHTS of pediatric cancer cell lines to identify multiple opportunities for drug repurposing: Orthogonal 3D viability screen for Daoy cells | Potency, µM (titrated, usually from 30.7 µM), usual class: inhibitors | shares compounds with ATXN2 expr inh | 65 compounds, 50% hits | Daoy 3D spheroid viability, PI/Hoechst imaging, 72 h | AID 1347137, 2019
TC32 3D caspase: qHTS of pediatric cancer cell lines to identify multiple opportunities for drug repurposing: Orthogonal 3D caspase screen for TC32 cells; shares compounds with ATXN2 expr inh; TC32 3D spheroids, caspase-3/7 fluorescence imaging, 24 h; Potency, µM (highest dose often 30.7 µM), actives largely listed as inhibitors; 65 compounds, 30% hits; AID 1347138, 2019
TC32 spheroid: qHTS of pediatric cancer cell lines to identify multiple opportunities for drug repurposing: Orthogonal 3D viability screen for TC32 cells; shares compounds with ATXN2 expr inh; Potency, µM (highest dose often 30.7 µM), actives largely listed as inhibitors; TC32 3D spheroid viability, PI/Hoechst imaging, 72 h; AID 1347139, 2019; 65 compounds, 60% hits
MG63 3D tox: qHTS of pediatric cancer cell lines to identify multiple opportunities for drug repurposing: Orthogonal 3D viability screen for MG 63 (6-TG R) cells. shares compounds with ATXN2 expr inh. MG-63 (6-TG R) 3D spheroid viability, PI/Hoechst imaging, 72 h. 65 compounds, 50% hits. Potency, µM (titrated, usually from 30.7 µM), most hits filed as inhibitors
RD 3D tox: qHTS of pediatric cancer cell lines to identify multiple opportunities for drug repurposing: Orthogonal 3D viability screen for RD cells. shares compounds with ATXN2 expr inh. RD rhabdomyosarcoma 3D spheroid viability, PI/Hoechst imaging, 72 h. Potency, µM (doses to about 30.7 µM), actives largely listed as inhibitors. 65 compounds, 50% hits. AID 1347141, 2019
* = called active by the depositor; i = inactive; u = inconclusive; x = not tested or not shown; [ ] = another dose, or the depositor's remark. Sampled rows, rich in hits. Any-hit rate of the full collection: about 2.7%. Calls follow the shape of the dose curve; as a rule, active = well fitted curve in the direction sought with a large enough effect; inconclusive = small, poorly fitted or top-dose-only effect, or another doubt; inactive = no such curve, though single readings can be large; an effect the other way counts as inactive or inconclusive.

SMILES	ALOX12 inh	ATXN2 expr inh	HepG2 tox-1	ATXN viability	TGFb inhibitor	TGFb CAGA inh	HepG2 tox-2	TGFb CCL64 inh	TGFb COP inh	others
COc1cccc2c1C(=O)c1c(O)c3c(c(O)c1C2=O)C[C@@](O)(C(=O)CO)C[C@@H]3O[C@H]1C[C@H](N)[C@H](O)[C@H](C)O1	u	0.316µM*	4.6%	3.98µM*	3.55µM*	0.164µM*	0.517µM*	1.3µM*	-0.6%	SK-N-SH 3D tox=0.181µM*;SJ-GBM2 3D tox=0.287µM*;Daoy 3D tox=2.88µM*;TC32 3D caspase=1.02µM*;TC32 spheroid=0.323µM*;MG63 3D tox=4.06µM*;RD 3D tox=2.56µM*
Cc1cccc(NC(=O)CCN2CCN(C)CC2)c1	10.9%	12.3%	2.2%	i	0.6%	x	x	x	x
COc1ccc(Nc2nc(N3CCCC3)nc3ccccc23)c(OC)c1	-12.9%	10µM*	-57.5%	20µM*	10µM*	u	u	u	66.1%
O=S(=O)(c1ccc2ccccc2c1)N1CCN(C2Cc3ccccc3C2)CC1	-29.2%	-11.8%	-14.8%	i	5.01µM*	-22.7%	5.0%	11.2%	1.1%
COC(=O)c1sc2nc(C)cc(C)c2c1N	-7.9%	8.6%	7.7%	i	5.7%	x	x	x	x
CCOC(=O)Cc1nnc(NC(=O)Nc2ccc(Cl)cc2)s1	-1.2%	x	x	x	x	x	x	x	x
CC1CCCC(NC(=O)CCC2CCCO2)C1 (centres undefined)	-4.2%	x	x	x	x	x	x	x	x
O=[N+]([O-])c1ccc2c(c1)/C(=N\O)c1ccccc1-2	218.4%	u	-10.5%	u	2.3%	x	x	x	x
CC(CC(=O)O)CC(=O)NCCN1CCCCC1 (centres undefined)	7.3%	x	x	x	x	x	x	x	x
O=C1C(Nc2ccccc2)=C/C(=N/S(=O)(=O)c2cccs2)c2ccccc21	x	7.94µM*	3.55µM*	x	3.98µM*	2.59µM*	2.59µM*	3.26µM*	u
O=S(=O)(NCCCn1ccc2ccccc21)c1ccc(F)c(F)c1	58.0%	x	x	x	x	x	x	x	x
CC(=O)O[C@H]1C(=O)[C@@]2(C)[C@H]([C@H](OC(=O)c3ccccc3)[C@]3(O)C[C@H](OC(=O)[C@H](O)[C@@H](NC(=O)c4ccccc4)c4ccccc4)C(C)=C1C3(C)C)[C@]1(OC(C)=O)CO[C@@H]1C[C@@H]2O	-4.9%	-24.2%	-39.5%	u	-19.7%	x	x	x	x	SK-N-SH 3D tox=0.144µM*;SJ-GBM2 3D tox=0.0102µM*;Daoy 3D tox=0.144µM*;TC32 3D caspase=u;TC32 spheroid=0.0144µM*;MG63 3D tox=u;RD 3D tox=0.0574µM*
CC(=O)O[C@@]12CO[C@H]1C[C@H](O)[C@@]1(C)C(=O)[C@H](O)C3=C(C)[C@@H](OC(=O)C(O)[C@@H](NC(=O)OC(C)(C)C)c4ccccc4)C[C@@](O)([C@@H](OC(=O)c4ccccc4)[C@@H]21)C3(C)C (some centres undefined)	37.9%[57.4 µM]	u	x	x	x	x	x	x	x	SK-N-SH 3D tox=0.0256µM*;SJ-GBM2 3D tox=0.0046µM*;Daoy 3D tox=2.56µM*;TC32 3D caspase=i;TC32 spheroid=u;MG63 3D tox=8.1µM*;RD 3D tox=u
